Activity calls are given as the source filed them. The calls were made as follows: active = hit-call score of the fitted dose curve at least 0.9, where 1 is the maximum; inactive = score below 0.9.
Key:
[1] = APR_HepG2_NuclearSize_72hr: Apredica 72-hour HepG2 Assay for Nuclear Size (AID 2282925); conditions: high-content imaging, actives raise or lower the signal
In short: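 Read-out: nuclear diameter from Hoechst 33342 images (ArrayScan, 20x, six fields/well), via cell-cycle image analysis. HepG2 were dosed 0.39–200 uM for 72 hr in 0.5% DMSO. Bidirectional fit relative to DMSO.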

[2] = ATG_CRE_CIS: Attagene CIS-FACTORIAL HepG2 Assay for human cAMP Responsive Element (CRE) binding protein 3 (AID 2282926); conditions: HepG2 CRE cis-reporter, Attagene multiplexed mRNA; actives raise or lower the signal
In short: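 Liver-derived HepG2, transfected with a CRE-containing reporter panel, exposed 24 h; transcript levels sized and quantified by capillary electrophoresis of labelled amplicons; signal changes either way referenced to vehicle.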

[3] = molecular target: CCAAT/enhancer-binding protein beta (Homo sapiens) (UniProt P17676); experiment: ATG_C_EBP_CIS: Attagene CIS-FACTORIAL HepG2 Assay for human CCAAT/Enhancer Binding Protein (C/EBP) beta (AID 2282927); conditions: HepG2 Attagene cis-factorial transcription factor reporter; actives raise or lower the signal
Chain of CCAAT/enhancer-binding protein beta (Homo sapiens) (P17676 whole entry, looked up): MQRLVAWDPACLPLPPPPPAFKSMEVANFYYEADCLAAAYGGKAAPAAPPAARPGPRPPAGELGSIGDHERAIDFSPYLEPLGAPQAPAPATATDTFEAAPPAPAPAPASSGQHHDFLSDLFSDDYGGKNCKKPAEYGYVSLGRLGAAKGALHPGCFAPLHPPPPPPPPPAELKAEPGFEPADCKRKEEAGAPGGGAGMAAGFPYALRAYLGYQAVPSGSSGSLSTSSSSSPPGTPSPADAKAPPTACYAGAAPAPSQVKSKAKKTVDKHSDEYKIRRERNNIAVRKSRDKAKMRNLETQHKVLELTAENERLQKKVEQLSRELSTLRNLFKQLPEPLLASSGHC
In short: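 HepG2, transient MRTU transfection, 24 h treatment. RT-PCR plus CE fluorescence; DMSO negative control, bidirectional fit.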

[4] = ATG_CMV_CIS: Attagene CIS-FACTORIAL HepG2 Assay for human CMV (Internal Marker) (AID 2282928); conditions: HepG2 CMV promoter reporter, transcription factor profiling; actives raise or lower the signal;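 also: endpoint acts as a background internal control marker rather than a target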
In short: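 Bidirectional fits against DMSO are applied to reporter mRNA, read by RT-PCR with capillary electrophoresis, from HepG2 cells exposed 24 h. The endpoint serves as an internal CMV background marker within the cis-factorial reporter panel.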

[5] = ATG_DR4_LXR_CIS: Attagene CIS-FACTORIAL HepG2 Assay for human Liver X Receptor (LXR), DR4 submotif (AID 2282929); conditions: HepG2 Attagene DR4 cis-reporter, mRNA transcription; actives raise or lower the signal
In short: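 Readout: reporter transcript fluorescence after RT-PCR and capillary electrophoresis, fitted bidirectionally against DMSO controls. Human HepG2 liver cells carried transiently transfected multiplexed reporter constructs; endogenous transcription factor activity measured 24 h post-dosing.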

[6] = molecular target: Aryl hydrocarbon receptor (Homo sapiens) (UniProt P35869); experiment: ATG_Ahr_CIS: Attagene CIS-FACTORIAL HepG2 Assay for human Aryl Hydrocarbon Receptor (Ahr) (AID 2282930); conditions: HepG2 AhR cis-factorial reporter transcription; actives raise or lower the signal
Chain of Aryl hydrocarbon receptor (Homo sapiens) (P35869 whole entry, looked up): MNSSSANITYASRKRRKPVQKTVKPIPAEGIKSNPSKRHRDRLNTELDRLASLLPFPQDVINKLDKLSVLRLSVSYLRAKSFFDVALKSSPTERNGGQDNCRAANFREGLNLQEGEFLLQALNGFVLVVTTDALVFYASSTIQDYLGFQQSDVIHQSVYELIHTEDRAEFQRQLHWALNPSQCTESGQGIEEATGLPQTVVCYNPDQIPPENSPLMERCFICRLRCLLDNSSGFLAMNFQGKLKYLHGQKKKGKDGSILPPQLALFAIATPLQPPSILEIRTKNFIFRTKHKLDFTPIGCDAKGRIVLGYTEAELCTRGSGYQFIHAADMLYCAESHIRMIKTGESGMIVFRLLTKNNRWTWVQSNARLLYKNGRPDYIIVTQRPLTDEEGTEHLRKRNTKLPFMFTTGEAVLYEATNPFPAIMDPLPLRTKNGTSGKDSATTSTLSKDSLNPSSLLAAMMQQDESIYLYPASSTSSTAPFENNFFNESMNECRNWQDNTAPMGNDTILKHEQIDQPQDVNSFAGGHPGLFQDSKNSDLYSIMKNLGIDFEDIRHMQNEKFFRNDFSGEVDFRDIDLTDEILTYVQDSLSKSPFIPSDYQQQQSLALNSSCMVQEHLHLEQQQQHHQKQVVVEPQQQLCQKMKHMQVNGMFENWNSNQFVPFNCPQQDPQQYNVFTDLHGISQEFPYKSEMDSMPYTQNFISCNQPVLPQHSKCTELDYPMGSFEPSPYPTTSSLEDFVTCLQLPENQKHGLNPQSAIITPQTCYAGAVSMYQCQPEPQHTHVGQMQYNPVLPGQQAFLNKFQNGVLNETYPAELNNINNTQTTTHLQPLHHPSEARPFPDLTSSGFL
In short: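 Endogenous factor activity is tracked through cis-promoter reporter units transfected into HepG2 cells. Transcript levels at 24 h are read by fluorescent RT-PCR and capillary electrophoresis, with activity in either direction scored relative to DMSO.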

[7] = ATG_AP_1_CIS: Attagene CIS-FACTORIAL HepG2 Assay for human Activator Protein 1 (AP-1) (AID 2282931); conditions: HepG2 Attagene cis-factorial AP-1 reporter mRNA; actives raise or lower the signal
In short: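 Reporter transcripts were measured 24 h after dosing by RT-PCR and capillary electrophoresis of fluorescent fragments. Cells: HepG2 carrying transfected cis-regulated reporter constructs reading endogenous factor activity. Gain or loss fitted against DMSO.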

[8] = ATG_AP_2_CIS: Attagene CIS-FACTORIAL HepG2 Assay for human Activator Protein 2 (AP-2) (AID 2282932); conditions: HepG2 AP-2 cis-reporter, Attagene transcription factor profiling; actives raise or lower the signal
In short: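 Liver-derived HepG2 line, cis-reporter system measuring endogenous factors; 24 h dosing; reporter mRNA detected by fluorescent RT-PCR and capillary electrophoresis.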

[9] = ATG_BRE_CIS: Attagene CIS-FACTORIAL HepG2 Assay for human Bone Morphogenetic Protein (BMP) Response Element (BRE) (AID 2282933); conditions: HepG2 BMP response element reporter, Attagene transcription factor profiling; actives raise or lower the signal
In short: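 HepG2 cells transiently transfected with multiplexed cis-element reporter units were dosed with chemical for 24 h. Reporter mRNA was measured by RT-PCR with fluorescent labelling, HpaI digestion and capillary electrophoresis; bidirectional fitting relative to DMSO.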

[10] = molecular target: Retinoic acid receptor alpha (Homo sapiens) (UniProt P10276); experiment: ATG_DR5_RAR_CIS: Attagene CIS-FACTORIAL HepG2 Assay for human Retinoic Acid Receptor Alpha (RARE), DR5 submotif (AID 2282934); conditions: HepG2 Attagene cis-factorial RARE DR5 reporter, mRNA; actives raise or lower the signal;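 as to AC50: reporter responds to endogenous RAR alpha beta and gamma in HepG2 not RARA alone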
Chain of Retinoic acid receptor alpha (Homo sapiens) (P10276 whole entry, looked up): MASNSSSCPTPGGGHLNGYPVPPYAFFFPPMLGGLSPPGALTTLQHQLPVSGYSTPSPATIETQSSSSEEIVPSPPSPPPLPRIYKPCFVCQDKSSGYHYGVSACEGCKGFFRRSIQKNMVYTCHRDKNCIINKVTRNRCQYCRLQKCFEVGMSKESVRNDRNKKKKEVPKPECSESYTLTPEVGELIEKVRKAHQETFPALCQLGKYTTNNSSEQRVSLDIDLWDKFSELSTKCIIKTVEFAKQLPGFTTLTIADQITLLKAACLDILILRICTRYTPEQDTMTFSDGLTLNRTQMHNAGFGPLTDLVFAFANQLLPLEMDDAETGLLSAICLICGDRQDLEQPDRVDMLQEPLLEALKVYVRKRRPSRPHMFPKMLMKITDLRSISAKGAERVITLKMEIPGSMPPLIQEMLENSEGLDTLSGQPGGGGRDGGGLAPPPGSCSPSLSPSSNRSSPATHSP
In short: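 After 24 h of chemical exposure, transiently transfected HepG2 cells were lysed for total RNA; the DR5-regulated reporter transcript was quantified via RT-PCR and capillary electrophoresis, with activity fitted bidirectionally against DMSO.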

[11] = molecular target: Transcription factor E2F1 (Homo sapiens) (UniProt Q01094); experiment: ATG_E2F_CIS: Attagene CIS-FACTORIAL HepG2 Assay for human E2F Transcription Factor 1 (AID 2282935); conditions: HepG2 Attagene cis-reporter, E2F reporter RNA transcripts; actives raise or lower the signal
Chain of Transcription factor E2F1 (Homo sapiens) (Q01094 whole entry, looked up): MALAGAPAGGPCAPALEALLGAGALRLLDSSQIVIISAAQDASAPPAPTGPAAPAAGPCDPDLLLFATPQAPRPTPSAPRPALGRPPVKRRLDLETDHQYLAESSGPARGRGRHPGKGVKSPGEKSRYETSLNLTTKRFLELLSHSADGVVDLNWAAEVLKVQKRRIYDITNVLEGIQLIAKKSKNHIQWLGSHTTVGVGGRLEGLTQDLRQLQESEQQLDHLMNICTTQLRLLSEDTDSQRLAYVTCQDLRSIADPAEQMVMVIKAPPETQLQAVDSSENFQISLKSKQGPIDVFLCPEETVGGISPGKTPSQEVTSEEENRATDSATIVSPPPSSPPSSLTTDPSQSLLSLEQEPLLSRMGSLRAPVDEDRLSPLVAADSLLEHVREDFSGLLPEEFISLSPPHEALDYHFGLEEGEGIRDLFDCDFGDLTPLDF
In short: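 Liver-derived HepG2 cells expressing transfected promoter-driven reporter units received test chemical for 24 hours. Signal gains or losses were fitted bidirectionally against DMSO.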

[12] = ATG_E_Box_CIS: Attagene CIS-FACTORIAL HepG2 Assay for human Enhancer Box (E-box) (AID 2282936); conditions: HepG2 E-box cis-reporter transcription, actives raise or lower the signal
In short: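 In this cell-based setup, HepG2 cells bearing transfected promoter-driven reporter units were exposed to chemicals for 24 h; reporter transcripts were amplified, 6-FAM-labelled, cut with HpaI and sized by capillary electrophoresis.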

[13] = ATG_M_61_CIS: Attagene CIS-FACTORIAL HepG2 Assay for M61 Transcription Factor (Internal Marker) (AID 2282937); conditions: HepG2 Attagene CIS-FACTORIAL M61 internal marker reporter; actives raise or lower the signal
In short: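 Readout: fluorescent reporter mRNA fragments resolved by capillary electrophoresis after RT-PCR. Transiently transfected human HepG2 cells carried MRTU constructs reporting endogenous TF activity; 24 h chemical exposure; gain or loss of signal fitted relative to DMSO.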

[14] = ATG_EGR_CIS: Attagene CIS-FACTORIAL HepG2 Assay for human Early Growth Response 1 (EGR1) (AID 2282938); conditions: HepG2 Attagene CIS-FACTORIAL EGR reporter mRNA; actives raise or lower the signal
In short: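 Read-out: fluorescent reporter-mRNA fragments resolved by capillary electrophoresis after RT-PCR, 24 h post-dose in transiently transfected HepG2. Endogenous transcription-factor activity reported via cis-element-regulated reporter units; gain or loss fitted relative to DMSO.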

[15] = ATG_M_19_CIS: Attagene CIS-FACTORIAL HepG2 Assay for M19 Transcription Factor (Internal Marker) (AID 2282939); conditions: HepG2 Attagene CIS-FACTORIAL M19 internal marker reporter; actives raise or lower the signal
In short: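 HepG2 cells transiently transfected with cis-regulated multiple reporter transcription units were dosed for 24 h; reporter mRNA was quantified by RT-PCR, 6-FAM primer-extension labelling, HpaI digestion and capillary electrophoresis, with bidirectional fitting against DMSO baseline.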

[16] = ATG_ERE_CIS: Attagene CIS-FACTORIAL HepG2 Assay for Estrogen Response Element (ERE) (AID 2282940); conditions: HepG2 ERE cis-reporter, Attagene RNA transcript; actives raise or lower the signal
In short: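 HepG2 cells transiently transfected with cis-promoter-driven multiplexed reporter transcription units report endogenous TF activity. After 24 h compound exposure, reporter mRNA is quantified by RT-PCR with capillary electrophoresis fluorescence; bidirectional fitting versus DMSO baseline.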

[17] = ATG_Ets_CIS: Attagene CIS-FACTORIAL HepG2 Assay for human Erythroblast Transformation Specific (ETS) (AID 2282941); conditions: HepG2 ETS cis-reporter transcription, actives raise or lower the signal
In short: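 Endogenous transcription factor activity read as reporter mRNA via RT-PCR and capillary electrophoresis, with gain or loss fitted bidirectionally against DMSO. Human HepG2 liver cells, transiently transfected CIS reporter constructs, 24 h exposure.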

[18] = molecular target: Hepatocyte nuclear factor 3-beta (Homo sapiens) (UniProt Q9Y261); experiment: ATG_FoxA2_CIS: Attagene CIS-FACTORIAL HepG2 Assay for human Forkhead box A2 (FOXA2) (AID 2282942); conditions: HepG2 cis-reporter transcription factor activity, 24 h; actives raise or lower the signal
Chain of Hepatocyte nuclear factor 3-beta (Homo sapiens) (Q9Y261 whole entry, looked up): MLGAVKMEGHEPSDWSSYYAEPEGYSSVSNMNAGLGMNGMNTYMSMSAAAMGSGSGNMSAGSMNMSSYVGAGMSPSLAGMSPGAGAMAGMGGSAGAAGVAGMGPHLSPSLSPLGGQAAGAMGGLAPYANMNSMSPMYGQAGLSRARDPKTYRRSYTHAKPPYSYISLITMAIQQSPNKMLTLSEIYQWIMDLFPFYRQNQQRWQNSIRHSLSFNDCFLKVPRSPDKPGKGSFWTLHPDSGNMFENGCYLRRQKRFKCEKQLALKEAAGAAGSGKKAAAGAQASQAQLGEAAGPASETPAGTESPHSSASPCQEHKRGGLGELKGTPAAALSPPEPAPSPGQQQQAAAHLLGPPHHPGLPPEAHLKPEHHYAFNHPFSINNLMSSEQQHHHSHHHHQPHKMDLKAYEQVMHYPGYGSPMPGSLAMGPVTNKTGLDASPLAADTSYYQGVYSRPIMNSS
In short: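 Readout: fluorescent reporter transcripts resolved by capillary electrophoresis after RT-PCR. Transiently transfected HepG2, 24 h compound exposure, endogenous TF activity at cis promoter elements. Gain or loss of signal fitted relative to DMSO.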

[19] = ATG_FoxO_CIS: Attagene CIS-FACTORIAL HepG2 Assay for human Forkhead box O (FoxO) (AID 2282943); conditions: HepG2 Attagene cis-reporter, FoxO element, mRNA; actives raise or lower the signal
In short: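 Transfected HepG2 reporter cells exposed to test chemical for 24 h; reporter RNA measured by reverse transcription, PCR and fluorescent capillary electrophoresis; curves fitted for increases and decreases against DMSO.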

[20] = ATG_GATA_CIS: Attagene CIS-FACTORIAL HepG2 Assay for human GATA Binding Protein (AID 2282944); conditions: HepG2 GATA cis-element reporter, Attagene multiplex mRNA; actives raise or lower the signal
In short: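 HepG2 cells transiently transfected with multiplexed cis-element reporter units reflecting endogenous transcription factor activity; reporter mRNA measured after 24 h dosing by RT-PCR, 6-FAM labeling, HpaI digestion and capillary electrophoresis. Bidirectional fitting versus DMSO baseline.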

Measured: AC50

CCCCCCOCCO
inactive: all assays above

CCOc1ccc2c(c1)C(C)=CC(C)(C)N2
active: [4] 69.4 µM | [5] 175 µM | [7] 100 µM | [12] 156 µM | [14] 144 µM | [16] 25.5 µM | [17] 181 µM | [19] 179 µM
not listed: [3]
inactive: all other assays above

CCOC(=O)CCC(=O)OCC
active: [6] 75.7 µM
inactive: all other assays above

CC=Cc1ccc(O)c(OC)c1
active: [6] 73.5 µM
not listed: [18]
inactive: all other assays above

O=C(O)CCCCC(=O)O
active: [6] 72.5 µM
not listed: [10] | [18]
inactive: all other assays above

CCc1c(C(=O)NN2CCCCC2)nn(-c2ccc(Cl)cc2Cl)c1-c1ccc(Br)cc1
active: [4] 6.36 µM | [5] 1.91 µM | [7] 3.93 µM | [10] 2.16 µM | [14] 3.12 µM | [16] 6.06 µM
not listed: [18]
inactive: all other assays above

O=[N+]([O-])C(CO)(CO)CO
active: [6] 68.9 µM
not listed: [18]
inactive: all other assays above

CCCCC(CC)COC(=O)CC(C(=O)OCC(CC)CCCC)S(=O)(=O)O (centres undefined)
not listed: [18]
inactive: all other assays above

CN[C@H]1CC[C@@H](c2ccc(Cl)c(Cl)c2)c2ccc(S(N)(=O)=O)cc21
not listed: [10]
inactive: all other assays above

FC(F)(F)C(F)(F)C(F)(F)C(F)(F)C(F)(F)C(F)(F)CCI
active: [6] 32.1 µM
not listed: [18]
inactive: all other assays above

CCNc1cccc(C)c1
inactive: all assays above

CCCCc1ccc2c(n1)[C@@H](c1ccc(OC)cc1C[C@H](C)C(=O)O)[C@H](C(=O)O)[C@H]2c1ccc2c(c1)OCO2
not listed: [10]
inactive: all other assays above

NCCO
not listed: [3]
inactive: all other assays above

CC(=O)Oc1ccccc1C(=O)O
active: [7] 61.1 µM
inactive: all other assays above
